Shown are actives, neighbours in structure and some others; about 3.5% of the full set was active somewhere.
FBW7 act = FBW7 E3 ligase activators, primary screen, biochemical, AlphaScreen, human; F-box/WD repeat-containing protein 7 (Homo sapiens), Q969H0; AlphaScreen FBW7–phospho-cyclin E peptide binding, activator screen; normalized activity (activation), % at 26.1 µM; 650,000 compounds, 0.13% hits; AID 1259310, 2017; in the data active = normalized activity above about 1.9%;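 note: purified mutant Fbw7 with reduced substrate affinity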
MITF primary = MITF inhibitors, primary screen, biochemical, AlphaScreen, human. AlphaScreen MITF homodimerization, bead proximity signal. Microphthalmia-associated transcription factor (Homo sapiens), O75030. inhibition, % at 2.6 µM. AID 1259374, 2018. 650,000 compounds, 0.91% hits; in the data active = inhibition above about 50%;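 note: 0% = vehicle wells with protein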
TEAD-YAP inh = TEAD-YAP interaction inhibition, primary screen, TEAD-YAP interaction inhibitor project, luminescence, HEK-TIYL cells | 640,000 compounds, 1.4% hits | AID 1259422, 2018 | inhibition, % at 9.12 µM | TEAD-Gal4/YAP UAS-luciferase luminescence; in the data active = inhibition above about 32%;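 note: 0% = median of test compound wells and 100% = reference inhibitor wells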
GPR151 ag = activators of human GPR151, primary screen, cell-based, PathHunter beta-arrestin, luminescence; AID 1508602, 2020; activation, % at 11.2 µM; G-protein coupled receptor 151 (Homo sapiens), Q8TDV0; 650,000 compounds, 1% hits; PathHunter beta-arrestin GPR151 cells; in the data active = activation above about 4.9%;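 note: 0% = median of compound wells and 100% = cells with positive control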
Target sequence (Q8TDV0 whole entry, looked up): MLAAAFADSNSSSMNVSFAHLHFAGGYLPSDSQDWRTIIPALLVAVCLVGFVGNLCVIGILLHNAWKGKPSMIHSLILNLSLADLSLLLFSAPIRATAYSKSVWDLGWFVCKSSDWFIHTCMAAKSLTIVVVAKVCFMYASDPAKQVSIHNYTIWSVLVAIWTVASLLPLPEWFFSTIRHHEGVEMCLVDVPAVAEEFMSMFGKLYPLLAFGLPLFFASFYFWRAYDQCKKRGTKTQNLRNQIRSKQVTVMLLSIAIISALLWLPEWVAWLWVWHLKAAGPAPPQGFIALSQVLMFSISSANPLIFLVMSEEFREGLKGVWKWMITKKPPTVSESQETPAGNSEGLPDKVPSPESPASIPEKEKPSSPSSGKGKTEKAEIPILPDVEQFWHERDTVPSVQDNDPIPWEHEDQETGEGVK
GPR151 conf act = GPR151 activators, triplicate retest, confirmation, cell-based, PathHunter beta-arrestin, luminescence; shares compounds with GPR151 ag; GPR151 PathHunter beta-arrestin cells, 90 min; % of EA-reagent control over plate median; activation, % at 11.2 µM; 6,700 tested, under 10 active;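 active = mean percent activation across replicates above the confirmation screen cutoff of 4.91%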
GPR119 counter = GPR119 activators in beta-arrestin cells, counter-screen for GPR151 activator project, cell-based, PathHunter beta-arrestin, luminescence, triplicate; shares compounds with GPR151 ag; activation, % at 11.2 µM; AID 1508611, 2020; 90 min; 0 = compound-well median, 100 = enzyme-acceptor control; 6,700 compounds, 0.3% hits;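 active = mean percent activation in the counterscreen above 29.09%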;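 note: counterscreen on off-target GPR119 to flag nonselective hits from the GPR151 activator screen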
* = called active by the depositor; . = no result shown.

SMILES	FBW7 act	MITF primary	TEAD-YAP inh	GPR151 ag	GPR151 conf act	GPR119 counter
CC1CN(C(=O)c2ccccc2C(F)(F)F)CC(C)O1 (stereo unspecified)	0	-9	3	8.0*	1	2
CC(C)=CCN1CCN(Cc2ccc(-n3cccn3)cc2C)CC1CCO (stereo unspecified)	0	8	-13	11*	0	0
CC1CCN(C(=O)Nc2ccc(Cl)cc2)CC1	0	19	-50	0	.	.
COc1ccccc1-n1c(COc2ccccc2C)nnc1SCC(=O)O	0	1	9	1	.	.
COc1ccc(NC(=O)CNC(=O)c2cccc(C)c2)cc1	0	-5	-8	8.1*	1	5
Cc1cc(NC(=O)C(=O)NC(C)C)ccc1Br	0	21	-60	6.4*	-1	-8
O=C(Nc1sc(=Nc2ccccc2)n(CC2CCCO2)c1-c1ccccc1)c1ccc(Cl)cc1 (stereo unspecified)	0	8	-3	0	.	.
CCCCOc1ccc(-c2nc(C=NCc3ccccc3)c(O)o2)cc1	1	-1	-2	1	.	.
COc1cccc(/C=N/NC(=O)CNc2cccc(Cl)c2)c1O	0	12	17	7.2*	-1	-13
CC(C)Oc1c(Cl)cc(C=O)cc1Cl	0	12	22	6.8*	0	-1
CCOC(=O)c1ccccc1NC(=O)c1cccc(Br)c1	0	-6	3	2	.	.
CC(C)CC(=O)NS(=O)(=O)c1ccc(NC(=O)c2ccccc2Cl)cc1	0	2	-9	5.1*	1	-8
Cc1cc(C)n2nc(Nc3ccccc3)c(C(N)=O)c2n1	0	8	-7	0	.	.
C/C(=C\c1ccco1)CN1CCc2nnc(CNC(=O)CCc3cccnc3)n2CC1	0	18	-1	-2	.	.
CN(C)c1ccc(NC2CC(=O)N(c3ccc(F)cc3)C2=O)cc1 (stereo unspecified)	0	1	-6	0	.	.
Cc1ccc(-c2cc(C(=O)N/N=C/c3cccc(Br)c3)n[nH]2)o1	0	8	11	7.5*	1	-6
COc1cc(NC(=O)c2ccc3c(c2)C(=O)N(c2c(C)cc(C)cc2C)C3=O)c(C(=O)O)cc1OC	0	15	9	0	.	.
CCn1c(C)csc1=Nc1ccc(Cl)cc1	0	14	-29	0	.	.
COc1ccc(OC)c(/C=C\c2onc(C)c2[N+](=O)[O-])c1	0	-17	2	8.9*	0	-8
Cc1ccc(C(=O)Nc2cccc(C(F)(F)F)c2)o1	0	19	-5	7.1*	1	11
O=C(NCc1ccccc1Cl)c1ccc2c(=O)n(Cc3ccc4c(c3)OCO4)c(=S)[nH]c2c1	0	21	3	-2	.	.
O=C(CCc1nnc(-c2ccsc2)o1)N1CCc2sccc2C1	0	13	-10	5.4*	0	-5
CCc1cc2c(C)cc(=O)oc2cc1OCC(=O)O	0	21	-2	0	.	.
CCC(=O)NC(c1cccs1)c1cc(Cl)c2cccnc2c1O (stereo unspecified)	-1	19	23	0	.	.
CCOc1cc(/C=C2\C(=O)NC(=O)N(c3cc(C)cc(C)c3)C2=O)ccc1OCC(=O)O	0	-13	1	-1	.	.
Brc1ccc(SCCc2ccncc2)cc1	1	22	2	12*	-1	-14
Cc1csc(NC(=O)CSc2nnc(CSCc3ccc(F)cc3)n2C)n1	0	-10	15	5.1*	0	7
Cc1ccnc(SCc2cc(=O)c(OC(=O)c3ccccc3I)co2)n1	0	-7	-3	2	.	.
